According to PubChem BioAssay AID1850 (Southern Research Specialized Biocontainment Screening …, 2009):
Screen size: about 310,000 compounds; about 1,000 (0.32%) were called active. No rule for the calls is given here. Only a sample is shown. Results with a measured potency or affinity are listed apart.

Assay: Inhibition of PhoP regulon, Salmonella typhi GFP reporter cells, confirmation, 4 h (AID 1850);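 also: 0% = induced wells with vehicle and 100% = uninduced wells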
Settings: Salmonella Typhi PhoP-promoter GFP reporter, fluorescence, at 50 µM, hits give high values
With `COc1ccc2nc(SCC(=O)Nc3ccccc3C#N)[nH]c2c1` the inhibition was -8.31% (inactive).
With `Cc1ccc(-n2nc3c(=S)[nH]nc(C)c3c2C)cc1` the inhibition was 2.54% (inactive).
For `COc1cccc(C(=O)Nc2ccc(C(=O)c3ccncc3)cc2)c1`, the inhibition was -15.6% (inactive).
With `CCC(C)NC(=O)CSc1nnc(-c2c[nH]c3ccccc23)o1` (stereo not drawn) the inhibition was 7.49% (inactive).
In the case of `COc1ccc(Nc2cccc3ccccc23)cc1`, the inhibition is reported as -1.63% (inactive).
With `Cc1ccc(O)c(Nc2nc(-c3ccccc3)nc3ccccc23)c1` the inhibition was 8.76% (inactive).
For `COc1ccccc1Nc1c2c(nc3ccccc13)CCC2`, the inhibition was 0.56% (inactive).
For `COc1ccc(Nc2ncnc3ccccc23)cc1`, the inhibition was -1.42% (inactive).
For `COc1cc(Nc2c3ccccc3nc3ccccc23)cc(OC)c1OC`, the inhibition was -7.36% (inactive).
With `Cc1ccc(O)c(Nc2ncnc3ccccc23)c1` the inhibition was 3.94% (inactive).
With `COc1ccc(OC)c(Nc2c3ccccc3nc3ccccc23)c1` the inhibition was -13.7% (inactive).
In the case of `COc1ccc(Nc2nc(-c3ccccc3)nc3ccccc23)cc1`, the inhibition is reported as 6.48% (inactive).
For `COc1ccc(CCC(=O)NCCS(=O)(=O)N2CCN(c3ccc(F)cc3)CC2)cc1`, the inhibition was 3.06% (inactive).
For `O=C(c1ccccc1)N1N=C(C(F)(F)F)CC1(O)c1ccc(F)cc1` (stereo not drawn), the inhibition was -5.13% (inactive).
For `CCOC(=O)c1ccc(S(=O)(=O)N2CCN(C(=O)CSc3nc4ccccc4o3)CC2)cc1`, the inhibition was 1.15% (inactive).
With `CC(=O)c1c(C(C)=O)c(C)n(NC(=O)c2ccc(Cl)cc2)c1C` the inhibition was 2.98% (inactive).
For `CN(C)C1=NCC(CSC(=N)N)S1` (stereo not drawn), the inhibition was -1.53% (inactive).
With `CCOc1ccc(N2CC(C(=O)Nc3ccc4c(c3)OCO4)CC2=O)cc1` (stereo not drawn) the inhibition was 2.26% (inactive).
In the case of `Cc1ccc(C(=O)Nc2nnc(S(=O)(=O)N3CCC(C)CC3)s2)cc1`, the inhibition is reported as 4.17% (inactive).
In the case of `O=C(COC(=O)c1ccc(Cl)c(S(=O)(=O)N2CCCC2)c1)NC1CCCCC1`, the inhibition is reported as 5.96% (inactive).
In the case of `Cc1c2ccccc2nc2ccccc12`, the inhibition is reported as -14.3% (inactive).
With `CCOc1ccc(Nc2nc3ccccc3c(=O)s2)cc1` the inhibition was 10.5% (inactive).
For `CCOc1ccc(Nc2cc(C)c3ccccc3n2)cc1`, the inhibition was 10.8% (inactive).
In the case of `COc1c2ccccc2c(OC)c2ccccc12`, the inhibition is reported as -8.01% (inactive).
With `CCOC(=O)C(Cc1ccccc1)NC(=O)CNC(=O)CNC(=O)OCc1ccccc1` (stereo not drawn) the inhibition was 4.1% (inactive).
For `CC1CCCCN1C(=O)COC(=O)c1cc([N+](=O)[O-])ccc1N` (stereo not drawn), the inhibition was 0.19% (inactive).
With `COCCN(C(=O)COC(=O)CC1CCCCC1)c1c(N)n(Cc2ccccc2)c(=O)[nH]c1=O` the inhibition was -6.56% (inactive).
In the case of `COc1ccc(/C=C(\NC(=O)c2ccco2)C(=O)NCCc2nc3ccccc3[nH]2)cc1`, the inhibition is reported as 4.61% (inactive).
